Compound activity from PubChem.
BRCA1 expr up: BRCA1 expression activation. Potency, µM (highest dose often 46.1 µM), for the others: at the top dose activation, hits mostly activators. 1.1% of 380,000 active. MCF7-BRCA1-FFLuc reporter, luminescence, 48 h; response scale: scaled: vehicle 0%, 10 µM genistein 100%; note: potency is the fitted concentration of half-maximal effect; nearly all actives have a fitted effect of over 80% in size
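First, MCF7-BRCA1-FFLuc cells (2000/well) attach for 2 h; next, compounds are pin-added and incubated 48 h at 37 °C; finally, luciferase reagent is added and luminescence read after 15 min.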
IL2 activator: activates IL-2 in a cell-based reporter assay | 0.065% of 360,000 active | IL-2 activation reporter assay, cell-based qHTS; stimulated with anti-CD3/CD4/CD28 beads; in transgenic mouse T cells | activation, % (series mostly up to about 46 µM); in the data active = activation above about 50%; inconclusive = mostly about 30% to 49%; note: 0% is about no effect
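Unstimulated transgenic mouse T cells; 60-min compound exposure; bead-based TCR/CD4/CD28 stimulation; 18 h culture, 37 degrees C; dual fluorescence (EGFP, DsRed) plate cytometry.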
ELG1 DNA repair: ELG1-dependent DNA repair inhibition; HEK293T ELG1-luciferase reporter, luminescence, 16 h; DNA damage induced by 5-fluorouridine; Potency, µM (series often up to 46.1 µM), for inactives: at the highest dose activity change, negative = inhibition, actives largely listed as inhibitors; 2.3% of 330,000 active; note: potency is the fitted concentration of half-maximal effect; % is set by controls: 0 for no effect and ±100 for the full control effect; nearly all actives have a fitted effect of over 55% in size
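Cells (2,000 per well) received 5-fluorouridine plus test compound or DMSO and were incubated 16 hr at 37 °C, 5% CO2. Luciferase activity was read by luminescence 30 min after ONE-Glo addition; signal suppression marked inhibition of damage-induced ELG1 function.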
Nrf2 activator: activates Nrf2 signaling | 0.31% of 410,000 active | AID 624171 | AREc32 ARE-luciferase reporter (MCF7-derived line), luminescence, 24 h | Potency, µM (series often up to 46.1 µM), without a hit: at the highest dose activation, most hits filed as activators; note: potency is the fitted concentration of half-maximal effect; % of control where 0% means no effect; nearly all actives have a fitted effect of over 65% in size
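AREc32_Fluc, 1000 cells/well, OPTI-MEM + 5% FBS, o/n 37 deg C 5% CO2; 23 nL cpd by pin tool, 24 hr; Steady-Glo 30 min RT, luminescence.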
Numbers without * were called inactive; ? = inconclusive; / = no result given; [ ] = dose if it differs, or a comment. An excerpt weighted towards active compounds, which were near 3.1% of everything screened. Unless noted, calls come from the whole dose curve; as a rule, active = well fitted curve in the direction sought with a large enough effect; inconclusive = small, poorly fitted or top-dose-only effect, or another doubt; inactive = no such curve, though single readings can be large; an effect the other way counts as inactive or inconclusive.

SMILES | BRCA1 expr up | IL2 activator | ELG1 DNA repair | Nrf2 activator
COc1cc(-c2nnc(-c3ccccc3)o2)cc(OC)c1OC | 3% | 1 | 23µM* | 6%
CCOC(=O)/C=C/C(=O)Nc1ccc(-c2nnc3n2CCCCC3)cc1 | -20% | 0 | 0% | ?
COc1ccccc1CNS(=O)(=O)c1ccc(F)c(C(=O)Nc2cc(Cl)ccc2OC)c1 | / | / | / | 14%
Cc1ccc(Nc2nc(N)nc(CN3CCN(Cc4ccc5c(c4)OCO5)CC3)n2)cc1C | -35% | -4 | 13µM* | 3%
COc1ccc(OC)c(CNC(=O)CCc2c(C)nc3c(c2C)c(=O)n(C)c(=O)n3C)c1 | 2% | / | / | -1%
Brc1ccc(NC2=Nc3ccccc3CC2)cc1 | 8.9µM* | 2 | ? | 3%
CCOc1ccc2nc(NCCCNC(=O)c3cc(OC)c(OC)c(OC)c3)c(C#N)cc2c1 | -16% | -2 | 6.5µM* | 0%
CCOC(=O)C1CCCN(c2cc(C)nc3cc(-c4ccc(Cl)cc4)nn23)C1 (configuration not stated) | 25% | -3 | 26µM* | 0%
Cc1ccc2nc(SC(Cc3cc(Cl)ccc3Cl)C(=O)O)[nH]c2c1 (configuration not stated) | / | / | / | 0%
C=CCOc1ccccc1CN(C(=O)CCl)c1ccc2c(c1)OCO2 | -62% | -4 | -1% | 22µM*
CCCCCCCCn1ccc(=N)cc1 | -64% | -1 | 0.73µM* | -2%
O=C(NCc1ccco1)c1cc(-c2ccc(F)cc2)on1 | 8.9µM* | -2 | ? | 6%
Cc1cc(C2=NNC(=NCCc3ccccc3)SC2)c(C)n1CC1CCCO1 (configuration not stated) | 47% | 0 | ? | 8%
Cc1nn(-c2ccccc2)c2nc(C3CC3)cc(C(=O)Nc3ccc(F)cc3)c12 | / | / | / | -1%
CC1(C)C(=O)Nc2ccccc2N1C(=O)COC(=O)c1ccc(Cl)c(S(=O)(=O)NCc2ccccc2)c1 | -44% | -2 | 21µM* | 0%
COc1ccccc1/C=N/N1C(=O)C2C3C=CC(CC3)C2C1=O (configuration not stated) | 0% | 0 | -16% | 2%
O=C(Nc1cccc(S(=O)(=O)N2CCCC2)c1)c1ccc(Cl)nc1 | -42% | -1 | 9.2µM* | 3%
Cc1cc(C)cc(NC(=O)C2CCN(S(=O)(=O)c3ccc4c(c3)NC(=O)C(C)S4)CC2)c1 (configuration not stated) | -37% | -5 | ? | 1%
COc1cccc(CN(Cc2ccco2)S(=O)(=O)c2ccc(S(=O)(=O)NCc3ccccc3)cc2)c1OC | -50% | -3 | 12µM* | 0%
O=C(O)CSC1=NS(=O)(=O)c2ccccc21 | 12% | / | / | /
CC(=O)Nc1c(C(=O)Nc2ccccc2F)oc2ccccc12 | 9% | / | / | 1%
COc1cc(NC(=O)c2ccco2)c(C(=O)OCC(=O)c2c[nH]c3ccccc23)cc1OC | -65% | -4 | 8.2µM* | 7%
COC(=O)/C(C#N)=C/c1c(N2CCN(c3ccccc3)CC2)nc2ccccn2c1=O | 9% | 0 | 4% | 10%
O=C(Nc1ccccc1)c1ccc2nc(-c3ccco3)c(-c3ccco3)nc2c1 | 9% | 4 | 9.2µM* | 18%
CCCn1c(N)c(C(=O)COC(=O)c2c(C)noc2C)c(=O)n(C)c1=O | -15% | -2 | 23µM* | 0%
SMILES | BRCA1 expr up | IL2 activator | ELG1 DNA repair | Nrf2 activator
S=C(NCCc1cccc(Cl)c1)NC1CCCCC1 | 3.2µM* | -3 | ? | 0%
COc1ccc(N2CC(NC(=O)C(=O)c3c[nH]c4ccccc34)CC2=O)cc1 (configuration not stated) | / | / | / | 1%
COc1cc(CN(C)C(C)C(=O)Nc2ccc([N+](=O)[O-])cc2Cl)ccc1OC(F)F (configuration not stated) | -16% | -2 | 16µM* | 0%
COc1ccc(OCc2ccc(/C=N\NC(=O)c3sccc3C)o2)cc1 | 13µM* | -2 | ? | 0%
COc1ccc(N(CC(=O)N2CCN(c3ccc(F)cc3)CC2)S(=O)(=O)c2c(C)nn(C)c2C)cc1 | -17% | / | / | -1%
O=C(NCc1ccncc1)c1ccc2nc(Cc3ccccc3F)oc2c1 | -29% | -4 | -10% | 0%
N#Cc1ccc(CN2C(=O)c3ccccc3Sc3ccc(C(=O)OCc4ccco4)cc32)cc1 | 10% | / | / | 0%
CCn1c(=O)c2cc(C(=O)NC3CCC(C)CC3)sc2c2ccccc21 (configuration not stated) | -9% | / | / | 0%
Cc1ccc(-c2nc3cnccn3c2Nc2ccc(C(C)C)cc2)o1 | -7% | / | / | /
Cc1ccccc1NC(=O)CSc1ncc2c(n1)-c1ccccc1N(C)S2(=O)=O | / | / | / | 5%
O=C(Nc1cccc2nsnc12)c1ccc(F)cc1 | -54% | 0 | ? | 11µM*
c1csc(-c2nnc(N3CCCCCC3)c3ccccc23)c1 | -25% | -4 | ? | 13µM*
O=C(Nc1ccc(Oc2ccc(NC(=O)c3ccco3)c(NC(=O)c3ccco3)c2)cc1)c1ccco1 | 41% | 0 | 16µM* | 2%
Cc1ccc2nc(-c3cccc(NC(=O)c4cccc5c(Cl)cccc45)c3)oc2c1 | / | / | / | 2%
CCOC(=O)/C(C#N)=C\c1c(OCC)n(CC)c2ccccc12 | -21% | -5 | ? | 2%
Clc1cccc2sc(N3CCCC3)nc12 | ? | -3 | ? | 3%
COc1ccc(CNC(=O)Cc2c(C(=O)O)c(C)cn2C)cc1 | / | / | / | 1%
COc1cccc(-c2nc(CS(=O)(=O)CC(=O)NCc3ccc(C)cc3)c(C)o2)c1 | / | / | / | 0%
COc1ccc(CN(C)C(=O)COC(=O)c2cc([N+](=O)[O-])ccc2N2CCCC2)c(OC)c1OC | -20% | -1 | 15µM* | -1%
CCCCCc1c(-c2ccc(F)cc2F)ncn1CCc1ccccc1OC | -14% | -1 | / | 0%
O=C(NCCN1CCCCC1)c1cccc2c1C(=O)c1ccc(N3CCCC3)cc1S2(=O)=O | 0% | 2 | ? | 0%
CC(=O)Nc1ccc(S(=O)(=O)NC2=C(N3CCN(C)CC3)C(=O)c3ccccc3C2=O)cc1 | -32% | 0 | 18µM* | -2%
COC(=O)c1c(N2C(=O)[C@H]3[C@@H](C2=O)[C@]2(C(=O)Nc4ccc(C)cc42)N2CCC[C@@H]32)sc(C)c1C | / | / | 8.2µM* | /
CCn1cc(C(=O)NCC(OC)OC)c(=O)c2cc(S(=O)(=O)N(C)C3CCCCC3)ccc21 | -30% | -2 | 9.2µM* | 0%
CCC1CCCCN1S(=O)(=O)c1ccc(NC(=O)C2CC(=O)N(C(C)(C)C)C2)cc1 (configuration not stated) | 11µM* | -4 | / | 0%
CC1(C)CC(N2CCN(Cc3ccccc3)CC2)=CC(=[N+]2CCCCC2)C1 | -32% | -6 | 0.73µM* | -1%
C[C@@H]1C[C@H](Nc2ccccc2)c2ccccc2N1C(=O)c1cccnc1 | -32% | 0 | ? | 0%
COCCNC(=O)c1ccc2c(Cl)c3c(nc2c1)CCC3 | 5µM* | -6 | ? | 15%
